Among all 5,500 compounds or so, about 2,000 (36%) were called active. Roughly 18% stayed inconclusive and do not appear here. Cut-off read from the data, not from the text of the source: active = normalized growth mostly below about 0.91 (no sharp cut-off); inconclusive = no clear call, values can overlap the other calls; inactive = mostly above about 0.92. This is one part of the list.
Test: chemical genetic growth profiling, strain panel (AID 1159580);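 note: tested at 20 µM; growth read once vehicle control cultures reached saturation at 30 °C; 1 = growth at the plate median or of vehicle wells; lower values mean less growth of the strain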
Settings: growth OD

Measured: normalized growth

c1coc(CNc2ncnc3nc[nH]c23)c1
inactive: S. cerevisiae deletion strains, locus YJR075W, strain HOC1, stronger effect = lower value 1 | S. cerevisiae deletion strains, locus YKL009W, strain mrt4, stronger effect = lower value 1.03 | S. cerevisiae deletion strains, locus YKL068W, stronger effect = lower value 0.979 | S. cerevisiae deletion strains, locus YKL085W, strain MDH1 (second series), stronger effect = lower value 1.01 | S. cerevisiae deletion strains, locus YKL085W, strain MDH1, stronger effect = lower value 1.01 | S. cerevisiae deletion strains, locus YKL160W, strain elf1, stronger effect = lower value 1.02 | S. cerevisiae deletion strains, locus YKL190W, strain CNB1, stronger effect = lower value 0.994 | S. cerevisiae deletion strains, locus YKR001C, strain vps1, stronger effect = lower value 1 | S. cerevisiae deletion strains, locus YKR026C, strain gcn3, stronger effect = lower value 0.999 | S. cerevisiae deletion strains, locus YKR091W, strain srl3, stronger effect = lower value 0.994 | S. cerevisiae deletion strains, locus YLL001W, strain dnm1, stronger effect = lower value 1.01 | S. cerevisiae deletion strains, locus YLL026W, stronger effect = lower value 0.999 | S. cerevisiae deletion strains, locus YLL041C, strain sdh2, stronger effect = lower value 0.997 | S. cerevisiae deletion strains, locus YLR027C, strain aat2, stronger effect = lower value 1 | S. cerevisiae deletion strains, locus YLR039C, strain RIC1, stronger effect = lower value 1.01 | S. cerevisiae deletion strains, locus YLR058C, strain SHM2, stronger effect = lower value 1 | S. cerevisiae deletion strains, locus YLR102C, strain apc9, stronger effect = lower value 0.989 | S. cerevisiae deletion strains, locus YLR113W, strain HOG1, stronger effect = lower value 0.993 | S. cerevisiae deletion strains, locus YLR221C, strain rsa3, stronger effect = lower value 0.975 | S. cerevisiae deletion strains, locus YLR258W, strain gsy2, stronger effect = lower value 0.996 | S. cerevisiae deletion strains, locus YLR262C, strain YPT6 (second series), stronger effect = lower value 0.977 | S. cerevisiae deletion strains, locus YLR262C, strain YPT6, stronger effect = lower value 0.981 | S. cerevisiae deletion strains, locus YLR268W, strain sec22, stronger effect = lower value 0.97 | S. cerevisiae deletion strains, locus YLR320W, strain mms22, stronger effect = lower value 1 | S. cerevisiae deletion strains, locus YLR330W, strain CHS5, stronger effect = lower value 0.994 | S. cerevisiae deletion strains, locus YLR342W, strain FKS1 (second series), stronger effect = lower value 1.02 | S. cerevisiae deletion strains, locus YLR342W, strain FKS1, stronger effect = lower value 1.01 | S. cerevisiae deletion strains, locus YLR357W, strain rsc2, stronger effect = lower value 0.98 | S. cerevisiae deletion strains, locus YLR370C, strain arc18, stronger effect = lower value 0.993 | S. cerevisiae deletion strains, locus YLR371W, strain rom2, stronger effect = lower value 0.99 | S. cerevisiae deletion strains, locus YLR384C, strain iki3, stronger effect = lower value 1 | S. cerevisiae deletion strains, locus YLR418C, strain cdc73, stronger effect = lower value 1 | S. cerevisiae deletion strains, locus YML016C, strain PPZ1, stronger effect = lower value 1 | S. cerevisiae deletion strains, locus YML032C, strain rad52, stronger effect = lower value 0.993 | S. cerevisiae deletion strains, locus YML120C, strain ndi1, stronger effect = lower value 0.992 | S. cerevisiae deletion strains, locus YML124C, strain tub3, stronger effect = lower value 1 | S. cerevisiae deletion strains, locus YMR058W, strain fet3, stronger effect = lower value 0.998 | S. cerevisiae deletion strains, locus YMR078C, strain ctf18, stronger effect = lower value 0.994 | S. cerevisiae deletion strains, locus YMR125W, strain sto1, stronger effect = lower value 0.974 | S. cerevisiae deletion strains, locus YMR129W, stronger effect = lower value 0.988 | S. cerevisiae deletion strains, locus YMR205C, strain PFK2, stronger effect = lower value 1 | S. cerevisiae deletion strains, locus YMR223W, strain ubp8, stronger effect = lower value 1.02 | S. cerevisiae deletion strains, locus YMR231W, strain pep5, stronger effect = lower value 0.991 | S. cerevisiae deletion strains, locus YMR263W, strain SAP30, stronger effect = lower value 0.986 | S. cerevisiae deletion strains, locus YMR307W, strain GAS1, stronger effect = lower value 1.11 | S. cerevisiae deletion strains, locus YNL067W, strain RPL9B, stronger effect = lower value 0.983 | S. cerevisiae deletion strains, locus YNL071W, strain lat1, stronger effect = lower value 0.999 | S. cerevisiae deletion strains, locus YNL128W, strain TEP1, stronger effect = lower value 0.99 | S. cerevisiae deletion strains, locus YNL153C, strain GIM3, stronger effect = lower value 0.991 | S. cerevisiae deletion strains, locus YNL183C, strain NPR1, stronger effect = lower value 0.914 | S. cerevisiae deletion strains, locus YNL209W, strain ssb2, stronger effect = lower value 0.986 | S. cerevisiae deletion strains, locus YNL233W, strain BNI4, stronger effect = lower value 1.01 | S. cerevisiae deletion strains, locus YNL248C, strain rpa49, stronger effect = lower value 0.989 | S. cerevisiae deletion strains, locus YNL250W, strain rad50, stronger effect = lower value 0.995 | S. cerevisiae deletion strains, locus YNL271C, strain bni1, stronger effect = lower value 0.988 | S. cerevisiae deletion strains, locus YNL298W, strain CLA4, stronger effect = lower value 1 | S. cerevisiae deletion strains, locus YNL307C, strain MCK1, stronger effect = lower value 0.995 | S. cerevisiae deletion strains, locus YNL322C, strain KRE1 (second series), stronger effect = lower value 0.992 | S. cerevisiae deletion strains, locus YNL322C, strain KRE1, stronger effect = lower value 0.987 | S. cerevisiae deletion strains, locus YNR049C, strain mso1, stronger effect = lower value 0.999 | S. cerevisiae deletion strains, locus YNR052C, strain pop2, stronger effect = lower value 0.993 | S. cerevisiae deletion strains, locus YOL006C, strain TOP1, stronger effect = lower value 0.981 | S. cerevisiae deletion strains, locus YOL012C, strain htz1 0.989 | S. cerevisiae deletion strains, locus YOL147C, strain pex11, stronger effect = lower value 0.999 | S. cerevisiae deletion strains, locus YOR001W, strain rrp6, stronger effect = lower value 1.01 | S. cerevisiae deletion strains, locus YOR061W, strain CKA2, stronger effect = lower value 1 | S. cerevisiae deletion strains, locus YOR069W, strain VPS5, stronger effect = lower value 1 | S. cerevisiae deletion strains, locus YOR070C, strain gyp1, stronger effect = lower value 1 | S. cerevisiae deletion strains, locus YOR080W, strain dia2, stronger effect = lower value 0.995 | S. cerevisiae deletion strains, locus YOR083W, strain WHI5, stronger effect = lower value 1 | S. cerevisiae deletion strains, locus YOR106W, strain vam3, stronger effect = lower value 1 | S. cerevisiae deletion strains, locus YOR136W, strain idh2, stronger effect = lower value 0.996 | S. cerevisiae deletion strains, locus YOR144C, strain elg1, stronger effect = lower value 0.99 | S. cerevisiae deletion strains, locus YOR184W, strain ser1, stronger effect = lower value 0.997 | S. cerevisiae deletion strains, locus YOR231W, strain MKK1, stronger effect = lower value 0.998 | S. cerevisiae deletion strains, locus YOR265W, strain rbl2, stronger effect = lower value 0.996 | S. cerevisiae deletion strains, locus YOR270C, strain vph1, stronger effect = lower value 0.99 | S. cerevisiae deletion strains, locus YOR290C, strain snf2, stronger effect = lower value 0.991 | S. cerevisiae deletion strains, locus YOR316C, strain cot1, stronger effect = lower value 0.989 | S. cerevisiae deletion strains, locus YPL051W, strain arl3, stronger effect = lower value 0.996 | S. cerevisiae deletion strains, locus YPL055C, strain LGE1, stronger effect = lower value 0.978 | S. cerevisiae deletion strains, locus YPL078C, strain atp4, stronger effect = lower value 1.01 | S. cerevisiae deletion strains, locus YPL106C, strain sse1, stronger effect = lower value 0.995 | S. cerevisiae deletion strains, locus YPL240C, strain hsp82, stronger effect = lower value 1.02 | S. cerevisiae deletion strains, locus YPL241C, strain CIN2, stronger effect = lower value 1 | S. cerevisiae deletion strains, locus YPL256C, strain CLN2, stronger effect = lower value 0.965 | S. cerevisiae deletion strains, locus YPR119W, strain clb2, stronger effect = lower value 0.999 | S. cerevisiae deletion strains, locus YPR141C, strain kar3, stronger effect = lower value 0.981 | S. cerevisiae deletion strains, locus YPR163C, strain tif3, stronger effect = lower value 1 | S. cerevisiae deletion strains, locus YPR167C, strain met16, stronger effect = lower value 0.99 | S. cerevisiae deletion strains, strain wtn01, stronger effect = lower value 0.986 | S. cerevisiae strains, strain wild type, stronger effect = lower value 0.999
